Results reported in PubChem BioAssay (NCI).
About 83,000 compounds went through this panel and 20% of them were active in at least one assay; those are over-represented in the sample as a whole.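 Interpretation: 100, growth as untreated; towards 0, rising growth inhibition; 0, no net growth; 0 to -100, cell death. Compounds scoring below 10 were considered active.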 A number with no mark means an inactive call. Activity calls are given as the source filed them.

tested on: HCT-116 colon; experiment: NCI-60 one-dose screen, 48 h (100 = growth as untreated, 0 = no growth, -100 = all killed); conditions: 10 µM unless noted
Description: Growth inhibition of the HCT-116 human tumor cell line is measured as a screen for anti-cancer activity. Cells are grown in 96 well plates and exposed to the test compound for 48 hours. Compounds are tested at a single concentration, which is 10^-5 M for most compounds. The reported endpoint is percent growth (GI% or GIPRCNT), where numbers from 0 - 100% represent growth inhibition, and numbers from -100% - 0 represent cell death. For example, a value of 40 represents 60% growth inhibition. A value of 0 means no net growth occurred over the course of the experiment. A value of -40 indicates 40% of cells at the beginning of the experiment died by the end of the experiment. A value of -100 means all cells are dead at the end of the experiment.
NCI-60 Human Tumor Cell Lines Screen was performed using the standard one-dose NCI protocol, which is described in more detail at https://dtp.cancer.gov/discovery_development/nci-60/default.htm.
Compounds with GIPRCNT values below 10 were considered active. Activity score was based on GIPRCNT using the following formula: […]
Score is 0 for GIPRCNT values of 100 or above, 50 for GIPRCNT values of 0, and 100 for GIPRCNT values of -100.

Row | SMILES | growth
1 | CC(=O)[C@@H]1CC[C@]2(C(N)=O)CC[C@]3(C)[C@H](CC[C@@H]4[C@@]5(C)CCC(=O)C(C)(C)[C@@H]5CC[C@]43C)[C@@H]12 | 90.4%
2 | COc1cccc(CNCCN2C(=O)c3ccc4c5c(ccc(c35)C2=O)C(=O)N(CCNCc2cccc(OC)c2)C4=O)c1 | -41.6% (active)
3 | C#CC(=O)Nc1cccc2c1cc(C)n2-c1nc2c(c(NCc3ccccc3)n1)CCCC2 | -70.3% (active)
4 | COc1ccc(Cl)cc1NC(=O)c1c(NC(=O)C(F)(F)C(F)(F)F)sc2c1CCCCC2 | -0.0954% (active)
5 | COc1ccc(/C(=C\c2ccccc2)C(=O)O)cc1OC | 102%
6 | O=C(Nc1cccc(Cl)c1)c1cc(Cl)ccc1O | 6.01% (active)
7 | CN1CCN(Cc2ccc(NC(=O)c3cncc(C#Cc4cnccc4C(F)(F)F)c3)cc2C(F)(F)F)CC1 | 29.1%
8 | COc1ccc(-c2c[nH]c(C(=O)O)c2-c2cc(OC)c3c(c2OC)OCO3)cc1 | 106%
9 | c1ccc(CCSc2ncnc3nc[nH]c23)cc1 | 88.1%
10 | CC(=O)N1N=C(c2cccc(Nc3ccncc3)c2)CC1c1ccc2c(c1)OCO2 (stereo not given) | -52.3% (active)
11 | C=C1C(=O)O[C@H]2[C@H]1CC/C(COC(=O)CCCc1c[nH]c3ccccc13)=C\CC[C@@]1(C)O[C@@H]21 | -77.5% (active)
12 | COc1ccc2c(/C=C3/C(=O)NC(=S)NC3C)cc(=O)oc2c1 (stereo not given) | 95.6%
13 | COc1cc(NCCCN(CC(C)C)CC(C)C)c2ncccc2c1 | 62%
14 | O=C1CCCN1c1cccc2cccnc12 | 102%
15 | COc1cc(-c2cc(=O)oc3cc(O)ccc23)c(OC)c2c1OCO2 | 98.4%
16 | Fc1ccc(C2CC(c3cccc(Nc4ccncc4)c3)=NN2c2ccc(Cl)cc2)cc1 (stereo not given) | 101%
17 | Cc1ccc2[nH]c(=S)n(-c3ccc(S(=O)(=O)Nc4ccc(Cl)nn4)cc3)c(=O)c2c1 | 39.7%
18 | O=C(Cc1ccc(/C=C/C(=O)c2ncc[nH]2)cc1)Nc1ccc(C(F)(F)F)cc1 | -58.7% (active)
19 | COc1ccc(C2CC(c3cccc(Nc4ccncc4)c3)=NN2c2cc(Cl)cc(Cl)c2)cc1 (stereo not given) | 83.9%
20 | c1ccc(N2N=C(c3cccc(Nc4ccncc4)c3)CC2c2ccc3c(c2)OCO3)cc1 (stereo not given) | 63.3%

Row | SMILES | growth
21 | NNC(=O)/C(=C\c1ccc([N+](=O)[O-])cc1)CC(=O)c1ccc(Cl)c(Cl)c1 | 88.9%
22 | COc1ccc(-c2nc(N=Nc3c(O)[nH]c4ccccc34)nc(N3CCOCC3)c2C#N)cc1 | 29.7%
23 | CC(=O)N1c2ccccc2NC2=C(C(=O)N(C)C2(C)C)C1C (stereo not given) | 24.9%
24 | Clc1cc(Cl)cc(N2N=C(c3cccc(Nc4ccncc4)c3)CC2c2ccccc2)c1 (stereo not given) | 38.7%
25 | Nc1nnc(C(=O)c2cnc3n(c2=O)CCCCC3)s1 | 103%
26 | O=C1Nc2c(ccc(Cl)c2Cl)/C1=C/c1ccccn1 | 24.2%
27 | CN(C)C(=O)c1cc2cnc(Nc3ccc(-c4csc5c(=O)cc(N6CCOCC6)oc45)cc3)nc2n1C1CCCC1 | -29.2% (active)
28 | COc1ccccc1-c1c(-c2ccc(Cl)cc2)c2cc3c(cc2[nH]c1=O)OCCO3 | 47.7%
29 | COc1ccc(Cn2nc(-c3cc(OC)c(OC)c(OC)c3)c3c2CCc2cnoc2-3)cc1OC | 46.6%
30 | C=C(C)[C@@H]1CC[C@]2(C=O)CC[C@]3(C)[C@H](CC[C@@H]4[C@@]5(C)CCCNC(C)(C)[C@@H]5CC[C@]43C)[C@@H]12 | 25.4%
31 | Clc1nc(Cl)c2ncn(CCOCCn3cnc4c(Cl)nc(Cl)nc43)c2n1 | -79.7% (active)
32 | Nc1c(Cl)cc([N+](=O)[O-])cc1Br | 105%
33 | COc1ccc(-c2nc(N/N=C/c3c[nH]c4ccccc34)nc(N3CCOCC3)c2C#N)cc1 | 59.8%
34 | COc1ccc(/C=C/C(=O)c2ccc(Nc3ncnc4ccccc34)cc2)cc1OC | 9.59% (active)
35 | C=C1C(=O)O[C@H]2[C@H]1CC/C(CNC(=O)/C=C/c1ccccc1F)=C\CC[C@@]1(C)O[C@@H]21 | -34.9% (active)
36 | O=C1Nc2ccccc2/C1=N/c1nc(-c2ccc(Cl)cc2)cs1 | 59.1%
37 | Cc1[nH]c(C(=O)Nc2ccccc2OCc2cccc(C(=O)NCCN)c2)c(Cl)c1Cl | 7.52% (active)
38 | COc1ccc(Nn2c(SCC(=O)Nc3nc(-c4ccc(Cl)cc4)cs3)nc(C)c2C)cc1 | 27.8%
39 | COc1cc(CNC(=O)CCCCC[P+](c2ccccc2)(c2ccccc2)c2ccccc2)c(OC)c2c1OCO2 | 50.4%
40 | c1ccc(-c2nn(-c3ccccc3)[n+](-c3ccccc3-c3ccccc3)n2)cc1 | 7.4% (active)
